FBPA Giardia inh: blocks Giardia fructose-bisphosphate aldolase activity; purified Giardia FBPA; Potency, µM (doses to about 59.6 µM), inactives show at the top dose activity, negative = inhibition, actives largely listed as inhibitors; actives 0.71% (n = 290,000); also: potency is read from the fitted curve at half-maximal effect; % is scaled to controls: 0 for no effect and ±100 for the full control effect; nearly all actives have a fitted effect of over 55% in size
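40 nM FBPA preincubated 10 min at RT with compound (up to 57.5 uM final), then substrate plus GAPDH/TPI/NAD/arsenate coupling and diaphorase/resazurin added. Fluorescence read after 20 min at RT, 525/598 nm.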
Shiga toxin inh: Shiga toxin inhibition; AID 2315; actives 9.2% (n = 290,000); inhibition, % at 38.7 µM; Vero cells, Shiga toxin protein synthesis inhibition reporter; in the data active = inhibition mostly above about 28%, no sharp cut-off; inactive = mostly below about 43%; also: 0% is about no effect
TbPYK inhibitor: inhibitors of Trypanosoma brucei pyruvate kinase | TbPYK enzyme, Kinase-Glo Plus ATP luminescence, 45 min | Q57TT1 | actives 0.12% (n = 410,000) | Potency, µM (titrated, usually from 76.8 µM), for inactives: at the top dose activity, negative = inhibition, most hits filed as inhibitors; also: potency is read from the fitted curve at half-maximal effect; % is scaled to controls: 0 for no effect and ±100 for the full control effect; nearly all actives have a fitted effect of over 50% in size
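TbPYK + substrate in 50 mM TEA pH 7.2, 100 mM KCl, 10 mM MgCl2, 0.05% BSA, 0.01% Tween-20; cpd pinned; ADP 130 uM final; 45 min RT; Kinase-Glo Plus 10 min; luminescence endpoint.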
CHX counter: counter-screen hit for Shiga toxin inhibitors, cycloheximide; cell reporter, cycloheximide protein synthesis inhibition counterscreen; max response, %; actives 12% (n = 300,000); in the data active = max response mostly above about 13%, no sharp cut-off; inactive = mostly below about 14%; also: read at 38.3 µM for the half of the compounds with a filed dose; 0% is about no effect
LmPK inhibitor: LmPK (Leishmania mexicana) enzyme inhibition; AID 1721; actives 0.37% (n = 290,000); purified LmPK, Kinase-Glo ATP luminescence, 1 h; Potency, µM (top dose mostly 57.5 µM), for inactives: at the highest dose activity change, negative = inhibition, usual class: inhibitors; also: potency is read from the fitted curve at half-maximal effect; % is scaled to controls: 0 for no effect and ±100 for the full control effect
Target sequence (Q27686 whole entry, looked up): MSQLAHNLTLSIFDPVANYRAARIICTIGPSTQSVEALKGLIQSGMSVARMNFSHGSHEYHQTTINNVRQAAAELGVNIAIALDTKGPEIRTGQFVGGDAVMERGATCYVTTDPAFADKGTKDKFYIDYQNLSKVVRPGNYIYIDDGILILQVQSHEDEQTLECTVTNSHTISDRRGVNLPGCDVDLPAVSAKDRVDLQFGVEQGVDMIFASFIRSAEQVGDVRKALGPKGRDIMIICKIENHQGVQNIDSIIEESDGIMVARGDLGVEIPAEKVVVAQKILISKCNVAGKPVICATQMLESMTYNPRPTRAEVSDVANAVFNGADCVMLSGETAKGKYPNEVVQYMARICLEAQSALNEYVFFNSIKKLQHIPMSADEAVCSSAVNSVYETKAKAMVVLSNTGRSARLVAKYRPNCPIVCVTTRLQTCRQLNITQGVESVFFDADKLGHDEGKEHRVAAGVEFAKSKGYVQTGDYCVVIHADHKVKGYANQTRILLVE
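ATP generated from ADP (0.1 mM) and PEP (0.5 mM) by 0.1 nM LmPK over 1 h at room temperature (pH 7.2 imidazole buffer) was detected by coupled luciferase luminescence. Values were normalized to uninhibited and no-enzyme wells.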
RE007 growth inh: less growth of the S. pombe RE007 Vpr strain; AID 651644; S. pombe RE007 Vpr strain, BacTiter-Glo ATP luminescence, 24 h; Potency, µM (titrated, usually from 92.2 µM), inactives show top-dose activity change, negative = less growth, usual class: inhibitors; actives 0.21% (n = 360,000); active = well fitted falling curve with a large enough effect; inconclusive = small, poorly fitted or top-dose-only effect; inactive = no such curve, though single readings can be large or run the other way; also: potency is read from the fitted curve at half-maximal effect; % is scaled to controls: 0 for no effect and ±100 for the full control effect; nearly all actives have a fitted effect of over 50% in size
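Fission yeast RE007 carrying one integrated HIV-1 vpr copy, seeded at OD 0.01 in PMG+AL medium with 23 nL pinned compound. Grown 24 h at 30 degrees; viability read by BacTiter-Glo luminescence after 5 min.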
* marks the source's active call; other numbers are inactive results; ? = inconclusive; . = not tested or not shown; [ ] = remark or other dose. The full list was thinned out, with hits kept by preference. Unless noted, calls follow the shape of the dose curve; as a rule, active = well fitted curve in the direction sought with a large enough effect; inconclusive = small, poorly fitted or top-dose-only effect, or another doubt; inactive = no such curve, though single readings can be large; an effect the other way counts as inactive or inconclusive.

SMILES	FBPA Giardia inh	Shiga toxin inh	TbPYK inhibitor	CHX counter	LmPK inhibitor	RE007 growth inh
COc1ccc(CC(=O)N/N=C/c2cccs2)cc1OC	-1.0%	-3.9	0.8%	-2.1	3.3%	-9.7%
O=c1c2ccccc2nc2ccc(NCc3cccs3)nn12	0.4%	59.3*	-5.0%	53.6*	-0.6%	10.2%
CN1CCCC(OC(=O)c2ccc3c(c2)OCCO3)C1 (stereo not given)	-13.4%	21.5	3.0%	13.3*	-1.6%	5.0%
CCn1c(NCc2cccc(Cl)c2)nc2ccccc21	.	.	0.7%	.	.	.
O=C(CN1CCN(c2ncccn2)CC1)N1CCc2ccccc21	3.0%	-4.5	5.7%	-3.5	-2.3%	-14.6%
CC(=O)Nc1nc(-c2ccc3c(c2)CCO3)cs1	-4.7%	73.9*	-4.5%	29.1*	-7.5%	18.4%
COc1ccc(-c2nnc(SCc3ccccc3)n2N)cc1	19.0%	60.8*	-7.6%	44.0*	4.1%	0.0%
Cc1cc(O)c(C(=O)/C=C/c2ccccc2Br)c(=O)o1	3.2%	.	3.5%	20.2*	-1.2%	-1.4%
O=C(N=Nc1c(O)[nH]c2ccccc12)c1ccco1	-21.4%	65.1*	7.8%	45.1*	25.1µM*	-25.8%
CN1CCN(c2ncnc3ccc(-c4cccc(NS(C)(=O)=O)c4)cc23)CC1	-2.5%	.	.	.	.	.
C=CCN(CC=C)C(=O)c1ccc2nc(Cc3ccc(OC)c(OC)c3)oc2c1	-0.4%	12.6	-7.4%	17.1*	7.6%	7.4%
COc1cccc(NC(=O)N2CCN3CCCCC3C2)c1 (stereo not given)	.	.	-7.7%	.	.	.
C=CCn1c(CNC(=O)c2ccco2)nnc1SCC(=O)c1ccccc1	-14.9%	24.4	?	12.0*	-3.4%	-12.6%
CN(C)c1ccc(/C=N/NC(=O)C(=O)N2CCCCCC2)cc1	1.6%	47.0	-8.2%	25.5*	0.6%	-12.9%
Cc1noc(-c2ccc(-c3noc(-c4ccc(Cl)cc4)n3)cc2)n1	.	.	5.0%	.	.	.
CCn1c(CN2CCN(c3cccc(Cl)c3)CC2)nc2c1c(=O)[nH]c(=O)n2C	.	.	3.1%	.	.	.
O=C(Nc1ccc(Cl)c(Cl)c1)N1CCC(c2ccccc2)C1 (stereo not given)	.	.	0.5%	.	.	.
Cc1cccc(N2CCN(C(=O)c3cc4c(=O)n(C)c5ccccc5c4s3)CC2)c1C	.	.	1.2%	.	.	.
COc1ccc(/C=N/NC(=O)c2cccc(C(=O)N/N=C/c3ccc(OC)c(OC)c3)n2)cc1OC	6.5%	-5.0	4.5%	-3.3	-1.6%	-14.7%
Cc1ccc(Cl)cc1NC(=O)C(=O)NCCc1sc(-c2ccc(F)cc2)nc1C	.	.	4.9%	.	.	.
C=CCSc1nc2c(cc1C#N)CCC2	16.2%	28.0	9.9%	15.6*	0.9%	-6.6%
CN(Cc1ccccc1)C(=O)c1cc2cc(F)ccc2[nH]1	2.0%	74.5*	-16.1%	65.0*	-2.0%	-6.8%
Cc1ccccc1-c1noc(-c2cc(-c3ccc(F)cc3)n[nH]2)n1	.	.	1.6%	.	.	.
Cc1snc(SCc2ccc(Cl)cc2)c1C#N	-10.3%	46.3	-3.7%	10.9*	1.4%	7.0%
CN(CC(=O)O/N=C(\N)c1ccccn1)S(=O)(=O)c1cc(Cl)ccc1Cl	3.6%	-14.0	-14.0%	-2.0	-2.9%	-12.9%
Cc1ccc(Cn2nnc3c(=O)[nH]c(C4CCN(S(=O)(=O)Cc5ccccc5)CC4)nc32)cc1	1.8%	77.6*	0.0%	31.1*	-4.0%	20.9%
Cc1ccc(CNC(=O)Nc2ccccc2)n1C	-8.7%	27.9	-3.0%	17.2*	3.1%	-2.5%
Cc1ccc(C)c(S(=O)(=O)c2cn(Cc3ccccc3)c3cc(N4CCCC4)c(F)cc3c2=O)c1	.	.	-0.8%	.	.	.
Cn1c(C(=O)NCc2ccccc2)cc2oc3ccccc3c21	-7.9%	85.0*	-6.2%	46.2*	-0.7%	0.4%
Cc1cc(Br)ccc1OCc1nc(-c2cccnc2)no1	0.0%	24.8	2.5%	11.7	-0.3%	-10.3%

High-throughput results from PubChem BioAssay.
